Source: PubChem BioAssay (NCATS)
Results filed as inconclusive are left out. Unmarked numbers belong to inactive results. Calls come from the whole dose curve; as a rule, active = well fitted cell-killing curve with a large enough effect; inconclusive = small, poorly fitted or top-dose-only effect; inactive = no such curve, though single readings can be large or run the other way.

assay: qHTS of pediatric cancer cell lines to identify multiple opportunities for drug repurposing: Primary screen for MG 63 (6-TG R) cells (AID 1347105); conditions: MG 63 (6-TG R) viability, CellTiter-Glo, 48 h; series mostly up to 46 µM; activity change, negative = cytotoxic: at the top concentration; note: nearly all actives have a fitted effect of over 50% in size
Text: Drug repurposing or repositioning has been offered as a strategy for drug development in oncology programs. This approach has special potential for childhood cancers and other rare or orphan diseases, where the expected return on new drug development has been a disincentive to pharmaceuticals. […] In this project we exploit the poly-pharmacology of drugs to discover new indications via phenotypic screening of a panel of 19 well-characterized cell lines derived from solid tumors seen in children and adolescents. The goal is to identify approved drugs with previously unrecognized anticancer properties that has the potential to reveal new mechanisms and biological processes involved in carcinogenesis or drug resistance. We employed a titration-based paradigm (quantitative high-throughput screening or qHTS), where all compounds were tested at multiple concentrations for their effect on cell viability. Concentration-response curves (CRCs) were derived directly from the primary screen, and both potency and efficacy values were used to identify compounds with robust bioactivity profiles. We screened the NIH Chemical Genomics Center (NCGC) Pharmaceutical Collection (NPC) and Mechanism Interrogation Plate (MIPE) small molecule collections of approved and investigational compounds against these cell lines; and measured metabolically active cells after 48 hours of compound treatment as a proxy for cell viability. […] Assay Submitter: Nathalia J. Martinez, National Center for Advancing Translational Sciences, National Institutes of Health, Rockville, MD, USA; email: natalia.martinez@nih.gov Shen, M et al. Quantitative high-throughput phenotypic screening of pediatric cancer cell lines identifies multiple opportunities for drug repurposing. Oncotarget 2017 Dec 19;9(4):4758-4772. PMID 29435139.
The cells were obtained from University of North Carolina (UNC), Pediatric Preclinical Testing Program (PPT), and Coriell Institute (CI). qHTS cell viability assay: Cells were assayed in growth media at a density of 500-1,000 cells/well. Five microliters of cells were dispensed into 1,536-well, white, solid-bottom, TC-treated plates (Greiner Bio One) using a multidrop dispenser and incubated at 37 degrees C, 5% CO2, under a humidified atmosphere for 5 hours. Twenty-three nanoliters of compounds and controls (neutral control DMSO or positive control bortezomib at final concentration of 2.3 µM) were subsequently transferred by Kalypsys pintool. For primary screens, the MIPE collection was tested at 11-point dilutions (final concentrations range from 0.78 nM to 46 µM) and the NPC collection at 8-point dilutions (final concentrations range from 0.59 nM to 46 µM). Compounds tested in follow-up screens were assayed at 11-point dilutions. Cells were incubated for 48 hours, followed by addition of 3 µL of CellTiter-Glo (Promega). After a 15 min incubation at room temperature, samples were analyzed for luminescence intensity using a ViewLux High-throughput CCD imager equipped with clear filters.
% is set by controls: 0 for no effect and ±100 for the full control effect.

Compound | activity change, negative = cytotoxic
C/C=C/C(=O)N(CC)c1ccccc1C | 8.08%
CC(=O)N[C@@H](CC(C)C)C(=O)O | -14.5%
CC(O)CCCCn1c(=O)c2c(ncn2C)n(C)c1=O (stereo not given) | -2.7%
COC(=O)c1cccnc1 | 4.35%
CCOC(=O)[C@H](CCc1ccccc1)N[C@@H](C)C(=O)N1CCC[C@H]1C(=O)O | -7.21%
O=C(CN1CCNCC1)NC1CCCCC1 | -25.8%
COC(=O)c1ccc(O)cc1 | -12.4%
CC1CCc2cc(F)cc3c(=O)c(C(=O)O)cn1c23 (stereo not given) | -7.78%
CC(=O)Nc1ccccc1 | -20.3%
C/C(=C(\CCO)SS/C(CCO)=C(\C)N(C=O)Cc1cnc(C)nc1N)N(C=O)Cc1cnc(C)nc1N | -10.5%
O=C1c2ccccc2S(=O)(=O)N1CCCCN1CCN(c2ncccn2)CC1 | -6.98%
CC[C@]12CCCN3CCc4c(n(c5ccccc45)[C@@](O)(C(=O)OC)C1)[C@@H]32 | 15%
CO[C@@]1(NC(=O)C(C(=O)O)c2ccc(O)cc2)C(=O)N2C(C(=O)O)=C(CSc3nnnn3C)CO[C@@H]21 (stereo not given in full) | 5.12%
CCc1nnc(NS(=O)(=O)c2ccc(N)cc2)s1 | -11.4%
Cc1cc(OI)c(C(C)C)cc1-c1cc(C(C)C)c(OI)cc1C | -7.99%
O=C(O)COC(=O)Cc1ccccc1Nc1c(Cl)cccc1Cl | -25.5%
Cc1[nH]c(C)c(Cl)c(=O)c1Cl | 3.22% [at 16.1 µM]
C1CCN2C[C@@H]3C[C@@H](CN4CCCC[C@@H]34)[C@H]2C1 | -9.26%
FC(F)(F)C(Cl)Br (stereo not given) | -16.2%
CCN(CC)CCOC(=O)C(c1ccccc1)c1ccccc1 | -14.4%

Compound | activity change, negative = cytotoxic
O=C(O)Cn1c(C(=O)Nc2nc(-c3ccccc3Cl)cs2)cc2ccccc21 | -13.8%
Cc1c(NC(=O)c2cccnc2)c(=O)n(-c2ccccc2)n1C | -2.02%
Cc1c(NC(C)C)c(=O)n(-c2ccccc2)n1C | -2.19%
CN1CC(=O)NC1=N | -21%
CC(=O)NS(=O)(=O)c1ccc(N)cc1 | -19.1%
O=C(Cn1ccnc1[N+](=O)[O-])NCCO | 58.2%
Cc1c(Cn2ccnc2)c2ccccc2n1CCC(=O)O | -10.2%
CC(=O)Nc1ccc(OCCOCCOc2ccc(NC(C)=O)cc2)cc1 | -15.1%
CC[C@H](C)[C@H](N)C(=O)O | -5%
CN1CCCN=C1COC(=O)C(O)(c1ccccc1)C1CCCCC1 (stereo not given) | -0.697%
CC(=O)Oc1cccc(C)c1 | 4.08%
COc1ccc(Cc2cnc(N)nc2N)cc1OC | -12.6%
CCN(CC)CC1CCCCN1CC(=O)N1c2ccccc2C(=O)Nc2cccnc21 (stereo not given) | -2.94%
CN1C(=O)CC(c2ccccc2)C1=O (stereo not given) | -21.9%
CN/C(=C\[N+](=O)[O-])NCCSCc1csc(CN(C)C)n1 | -20.7%
O=C1C(c2[nH]c3ccccc3c2O)=Nc2ccccc21 | -14.3%
COc1cc(C(=O)NCCCCCC(=O)O)cc(OC)c1OC | -27.9%
N[C@@H](Cc1ccc(O)cc1)C(=O)O | -16.1% [at 9.22 µM]
CC1(C)[C@@H](OC(=O)CCC(=O)O)CC[C@]2(C)[C@H]3C(=O)C=C4[C@@H]5C[C@@](C)(C(=O)O)CC[C@]5(C)CC[C@@]4(C)[C@]3(C)CC[C@@H]12 | 17%
NC(=O)NC1NC(=O)NC1=O (stereo not given) | -15.2%
